Here are results for 57 compounds from PMC4336329 (PLoS ONE, 2015).

The campaign covered roughly 310,000 compounds. About 14,000 (4.5%) showed an effect of 50% or more. The effect is printed as a negative number. This is one part of a sample in which strong results are shown more often than they occur.
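Also: peak tail current of the secondary pulse compared with the same well before compound.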

The target in the assay is human ether-à-go-go-related gene (hERG) potassium channel (human, UniProt Q12809). The assay can be described thus: primary screen, population patch clamp on CHO cells stably expressing hERG; higher = less effect of the substance.
Sequence of human ether-à-go-go-related gene (hERG) potassium channel (Q12809 whole entry, looked up): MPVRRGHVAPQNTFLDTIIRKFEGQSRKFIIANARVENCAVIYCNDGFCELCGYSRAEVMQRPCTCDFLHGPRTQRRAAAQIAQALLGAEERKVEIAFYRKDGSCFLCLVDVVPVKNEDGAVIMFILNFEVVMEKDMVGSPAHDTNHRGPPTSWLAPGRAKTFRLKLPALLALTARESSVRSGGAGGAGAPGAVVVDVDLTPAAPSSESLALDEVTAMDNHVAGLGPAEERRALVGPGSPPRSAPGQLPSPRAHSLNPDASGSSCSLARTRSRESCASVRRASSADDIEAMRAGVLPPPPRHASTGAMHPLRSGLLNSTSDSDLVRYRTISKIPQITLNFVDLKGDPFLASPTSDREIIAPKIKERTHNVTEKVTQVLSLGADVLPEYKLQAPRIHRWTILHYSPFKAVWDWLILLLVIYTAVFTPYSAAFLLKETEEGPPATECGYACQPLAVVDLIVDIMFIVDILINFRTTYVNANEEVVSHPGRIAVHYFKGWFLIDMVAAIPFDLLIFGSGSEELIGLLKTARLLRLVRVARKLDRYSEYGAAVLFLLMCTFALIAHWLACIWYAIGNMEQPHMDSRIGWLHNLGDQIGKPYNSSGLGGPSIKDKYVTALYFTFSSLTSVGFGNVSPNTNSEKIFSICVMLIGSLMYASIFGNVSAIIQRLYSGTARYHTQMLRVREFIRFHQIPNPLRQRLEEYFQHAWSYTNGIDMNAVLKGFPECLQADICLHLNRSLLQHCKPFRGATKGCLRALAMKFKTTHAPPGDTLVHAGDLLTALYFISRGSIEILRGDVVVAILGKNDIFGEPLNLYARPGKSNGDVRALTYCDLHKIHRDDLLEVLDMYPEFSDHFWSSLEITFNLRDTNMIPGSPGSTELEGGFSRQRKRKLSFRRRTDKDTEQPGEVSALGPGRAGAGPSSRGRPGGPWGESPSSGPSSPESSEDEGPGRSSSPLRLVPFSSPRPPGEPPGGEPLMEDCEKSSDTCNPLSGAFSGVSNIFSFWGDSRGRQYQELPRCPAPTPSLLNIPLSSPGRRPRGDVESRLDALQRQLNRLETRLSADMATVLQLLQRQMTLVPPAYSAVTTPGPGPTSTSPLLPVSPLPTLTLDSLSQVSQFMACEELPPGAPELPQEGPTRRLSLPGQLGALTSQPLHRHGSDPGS
With `Cc1cc(C)nc(N2CCCC(C(=O)NCc3ccc4c(c3)OCO4)C2)n1` (stereo not drawn), the “hERG current change (%, negative = inhibition) at 10uM” value was 20.9%.

For the compound `Cl.OC(COC(c1ccc(Cl)cc1)c1ccc(Cl)cc1)CN1CCc2ccccc2C1` (stereo not drawn), the “hERG current change (%, negative = inhibition) at 10uM” value is on record as -61.6%.

For the compound `C#CCOCCOCCOCCNc1nc(N2CCOCC2)nc(N2CCN(C(=O)[C@H](Cc3cc4ccccc4[nH]3)n3cc([C@@H](N)C(C)CC)nn3)CC2)n1.Cl` (stereo partly drawn), the “hERG current change (%, negative = inhibition) at 10uM” value was 9.81%.

Consider `CCN(CC1CCCN(CCc2cccc(OC)c2)C1)C(=O)c1ccoc1C` (stereo not drawn), for which the “hERG current change (%, negative = inhibition) at 10uM” value was -62.8%.

On to `COc1ccc(OC)c2sc(N(CCCN(C)C)C(=O)CCS(=O)(=O)c3ccccc3)nc12.Cl`, for which the “hERG current change (%, negative = inhibition) at 10uM” value is -70.5%.

For the compound `CCCCOC(=O)c1nc(Cl)c(Cl)c(N)c1Cl`, the “hERG current change (%, negative = inhibition) at 10uM” value is given as -0.0656%.

Take `Cc1cc(Cl)ccc1OCC(=O)Nc1nc(-c2cccs2)cs1`: the “hERG current change (%, negative = inhibition) at 10uM” value is on record as 15.6%.

For the compound `O=[N+]([O-])c1cc([N+](=O)[O-])c(Oc2c(F)ccc(F)c2F)cc1NN1CCCCC1`, the “hERG current change (%, negative = inhibition) at 10uM” value is listed as 19.8%.

On to `O=C(Cc1cccs1)N1CCC(c2nc3c(nnn3Cc3ccccc3)c(=O)[nH]2)CC1`, for which the “hERG current change (%, negative = inhibition) at 10uM” value is recorded as -56%.

For the compound `CC(O)CNc1nc2c(c(=O)n(Cc3ccc(Cl)c(Cl)c3)c(=O)n2C)n1C` (stereo not drawn), the “hERG current change (%, negative = inhibition) at 10uM” value is on record as -17.3%.

Turning to `Cn1c2c(c(=O)n(C)c1=O)CN(CC1CCCO1)CN2` (stereo not drawn), the “hERG current change (%, negative = inhibition) at 10uM” value is listed as 9.87%.

For the compound `O=C(/C=C/c1ccccc1)Nc1sc2c(c1C(=O)O)CCC2`, the “hERG current change (%, negative = inhibition) at 10uM” value came out at 5.92%.

For `CC(C)c1ccc(S(=O)(=O)c2cn(Cc3ccc(F)cc3)c3cc4c(cc3c2=O)OCO4)cc1`, the “hERG current change (%, negative = inhibition) at 10uM” value is recorded as -1%.

Regarding `O=C(Nc1ccccc1)C1CCCN(C(=O)c2ccc(F)cc2)C1` (stereo not drawn), the “hERG current change (%, negative = inhibition) at 10uM” value is -51.8%.

For `Cc1ccccc1CN1CCC(CNC(=O)Nc2ccc(F)cc2F)CC1`, the “hERG current change (%, negative = inhibition) at 10uM” value is given as -31.4%.

For the compound `O=C(CSc1ncc(C(=O)O)n1-c1ccc(F)cc1)NCc1ccc2c(c1)OCO2`, the “hERG current change (%, negative = inhibition) at 10uM” value is recorded as 35.8%.

Consider `O=C(O)/C=C/c1cn(-c2ccccc2)nc1-c1ccc2c(c1)OCCO2`, for which the “hERG current change (%, negative = inhibition) at 10uM” value is given as 10.1%.

Consider `COc1ccc(Nc2nc(-c3cccs3)cs2)c(OC)c1`, for which the “hERG current change (%, negative = inhibition) at 10uM” value is recorded as 4.09%.

Regarding `Cc1ccc2c(Cl)c(C(=O)NCC3CCCO3)sc2c1` (stereo not drawn), the “hERG current change (%, negative = inhibition) at 10uM” value was -12.8%.

On to `COC(=O)C1=CN(CCCN2CCCC2=O)C=C(C(=O)OC)C1c1ccccc1C(F)(F)F`, for which the “hERG current change (%, negative = inhibition) at 10uM” value was -57.1%.

With `O=C(c1cccc(F)c1)N1CCN(c2ccc([N+](=O)[O-])c(N3CCCCC3)c2)CC1`, the “hERG current change (%, negative = inhibition) at 10uM” value was -6.87%.

For the compound `CCOC(=O)CSc1nnc(CNC(=O)c2ccc(OC)cc2OC)n1C`, the “hERG current change (%, negative = inhibition) at 10uM” value is -18.4%.

With `CCc1ccc(N(C(C)=O)C2C=CS(=O)(=O)C2)cc1` (stereo not drawn), the “hERG current change (%, negative = inhibition) at 10uM” value was -6.3%.

As for `Brc1ccc(-c2csc(Nc3nc(-c4ccc(Br)cc4)cs3)n2)cc1`, the “hERG current change (%, negative = inhibition) at 10uM” value is given as 15%.

On to `CCCNC(=O)C(=O)Nc1ccc2c(c1)N(S(=O)(=O)c1cccs1)CCC2`, for which the “hERG current change (%, negative = inhibition) at 10uM” value is recorded as -33.6%.

For `CC1(C)CC(=O)C2=C(C1)NC(=O)CC2c1ccc(N(CCC#N)CCC#N)cc1` (stereo not drawn), the “hERG current change (%, negative = inhibition) at 10uM” value is 17.3%.

Turning to `Cc1ccc(S(=O)(=O)N2CCN(CC(=O)N/N=C\c3ccc(O)c(O)c3)CC2)cc1`, the “hERG current change (%, negative = inhibition) at 10uM” value is -8.76%.

`CCCCn1c(C)cc(/C=C(\C#N)C(=O)O)c1C`: the “hERG current change (%, negative = inhibition) at 10uM” value is -80%.

As for `CCOc1ccc(NC(=O)CN(C)C(=O)c2cn3ccccc3n2)cc1OCC`, the “hERG current change (%, negative = inhibition) at 10uM” value came out at -19.2%.

Turning to `CCc1cccc(NC(=O)COC(=O)C2CCN(c3ccc(C(F)(F)F)cn3)CC2)c1`, the “hERG current change (%, negative = inhibition) at 10uM” value is -4.68%.

Regarding `CSCCC(NC(=O)c1ccccc1Cl)C(=O)NC1CCN(Cc2ccccc2)CC1` (stereo not drawn), the “hERG current change (%, negative = inhibition) at 10uM” value is listed as -50.1%.

For the compound `CCOc1ccc(NC(=O)NCc2ccc3c(c2)OCO3)cc1`, the “hERG current change (%, negative = inhibition) at 10uM” value is reported as 9.08%.

For the compound `CN(CCOc1ccccc1)C(=O)c1ccc(Cl)c(S(=O)(=O)N2CCCCC2)c1`, the “hERG current change (%, negative = inhibition) at 10uM” value is given as -67.4%.

Consider `COc1ccc(CCNC(=O)CS(=O)(=O)Cc2nc(-c3ccccc3Cl)oc2C)cc1OC`, for which the “hERG current change (%, negative = inhibition) at 10uM” value is recorded as -3.23%.

As for `COc1ccc(-c2nc(C#N)c(NCC3CCCO3)o2)cc1OC` (stereo not drawn), the “hERG current change (%, negative = inhibition) at 10uM” value was 6.28%.

Regarding `Cc1ccc(C)c(N2CCN(CCCNC(=O)Cn3cc4c(n3)CCCCC4)CC2)c1`, the “hERG current change (%, negative = inhibition) at 10uM” value is -69.3%.

Take `Cc1ccc2oc(=O)c3cc(C(=O)NCCCN4CCCC(C)C4)sc3c2c1` (stereo not drawn): the “hERG current change (%, negative = inhibition) at 10uM” value was determined as -34.9%.

For `CC(C)[C@H](NC(=O)c1ccco1)C(=O)OCC(=O)NC12CC3CC(CC(C3)C1)C2`, the “hERG current change (%, negative = inhibition) at 10uM” value stood at -18.7%.

In the case of `COc1ccc(NC(=O)c2ccc3ccccc3c2)cc1`, the “hERG current change (%, negative = inhibition) at 10uM” value is reported as 11%.

Turning to `O=C(NCN1C(=O)C2C3C=CC(C3)C2C1=O)OC1CCCCC1` (stereo not drawn), the “hERG current change (%, negative = inhibition) at 10uM” value amounted to 4.17%.

As to `Cc1ccc(C(=O)N/C(=C\c2ccc(Cl)cc2)C(=O)NCCCN2CCOCC2)cc1`, the “hERG current change (%, negative = inhibition) at 10uM” value is -72.5%.

For the compound `Cc1cccc(-c2ocnc2C(=O)Nc2ccccc2C(=O)N2CCCC2)c1`, the “hERG current change (%, negative = inhibition) at 10uM” value was -37%.

With `CCOC(=O)c1cnc2c(C)cc(C)cc2c1Nc1ccc(S(=O)(=O)Nc2ncccn2)cc1`, the “hERG current change (%, negative = inhibition) at 10uM” value is -0.317%.

With `N/C(=N\OC(=O)c1cccc(C(F)(F)F)c1)c1cnccn1`, the “hERG current change (%, negative = inhibition) at 10uM” value is on record as 16.7%.

Consider `Cc1cc(=O)[nH]c(Nc2cccc(Br)c2)n1`, for which the “hERG current change (%, negative = inhibition) at 10uM” value is on record as 12.4%.

As to `Cn1nnc2cc(C(=O)NCc3ccco3)ccc21`, the “hERG current change (%, negative = inhibition) at 10uM” value is listed as 1.15%.

Regarding `Cn1cnc2cc(NC(=O)c3ccc(Cl)cc3)ccc21`, the “hERG current change (%, negative = inhibition) at 10uM” value is -18.9%.

`CCN1C(=O)c2ccccc2S(=O)(=O)c2ccc(C(=O)NCCCN(CC(C)C)CC(C)C)cc21`: the “hERG current change (%, negative = inhibition) at 10uM” value came to -12.7%.

With `O=C(CN1CCN(Cc2ccccc2)CC1)NC(=O)NC1CCCCC1`, the “hERG current change (%, negative = inhibition) at 10uM” value is recorded as -46.3%.

Consider `N#Cc1ccc(Cn2ccnc2C(=O)Nc2ccccc2)cc1`, for which the “hERG current change (%, negative = inhibition) at 10uM” value is -87%.

Take `Cn1c(=O)oc2cc(S(=O)(=O)NC3CCN(Cc4ccccc4)CC3)ccc21`: the “hERG current change (%, negative = inhibition) at 10uM” value is reported as -36.4%.

For the compound `CNC(=O)NC(=O)COC(=O)c1n[nH]c2ccccc12`, the “hERG current change (%, negative = inhibition) at 10uM” value is 16.5%.

With `CN1CCNC(=O)C1CC(=O)NCCC1=CCCCC1` (stereo not drawn), the “hERG current change (%, negative = inhibition) at 10uM” value was 18.2%.

Take `O=C(CSc1nn(-c2ccc(Cl)cc2)c(=S)s1)N1CCN(C(=O)c2ccco2)CC1`: the “hERG current change (%, negative = inhibition) at 10uM” value is -70.5%.

With `CCCCc1cc(=O)oc2cc(C)cc(OC(C)C(=O)NCc3cccnc3)c12` (stereo not drawn), the “hERG current change (%, negative = inhibition) at 10uM” value is on record as -19.7%.

Turning to `O=C(CSc1nnnn1-c1ccc2c(c1)OCCO2)N1CCN(C(=O)c2ccco2)CC1`, the “hERG current change (%, negative = inhibition) at 10uM” value is recorded as -16.6%.

`O=C(Nc1ccc2oc(-c3ccccc3Cl)nc2c1)c1cncc(Br)c1`: the “hERG current change (%, negative = inhibition) at 10uM” value was -8.01%.
